In PubChem BioAssay (NCATS):
Records with an inconclusive call do not appear. Where a call stands in place of a potency, no number is given. Activity calls are given as the source filed them. Calls come from the whole dose curve; as a rule, active = well fitted curve in the direction sought with a large enough effect; inconclusive = small, poorly fitted or top-dose-only effect, or another doubt; inactive = no such curve, though single readings can be large; an effect the other way counts as inactive or inconclusive.

Tests used:
[1] = molecular target: Luciferin 4-monooxygenase (Photinus pyralis) (UniProt P08659); test: Primary firefly luciferase (FLuc) qHTS assay for identification of artifact compounds. (AID 1845220); note: nearly all actives have a fitted effect of over 60% in size
How it was run: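 D-luciferin and ATP (10 uM each, final) in Tris acetate buffer pH 7.6 were incubated with compounds for 15 min at room temperature. The reaction was started with 10 nM Photinus pyralis luciferase and luminescence read after 5 min. Percent inhibition was fitted to a 4-parameter Hill equation.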

[2] = Primary fluorescence-based thiol-reactive (MSTI) qHTS assay for identification of artifact compounds. (AID 1845221);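 note: series mostly up to about 54 µM; thiol-reactive compounds lower the probe fluorescence signal; nearly all actives have a fitted effect of over 65% in size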
How it was run: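 MSTI probe at 4 uM final in 2% DMSO/PBS pH 7.4; compounds, 1 h at room temperature in dark. Fluorescence Ex/Em 525/598 nm, normalised to Acetyl-MSTI and MSTI, fitted to 4-parameter Hill.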

[3] = tested on: Nanoluciferase (engineered Oplophorus gracilirostris luciferase); test: Primary Nanoluciferase (NLuc) qHTS assay for identification of artifact compounds. (AID 1845222); note: series mostly up to about 54 µM
How it was run: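 Diluted conditioned medium from NLuc-expressing S16 cells treated with compounds for 15 min at room temperature, then Nano-Glo substrate added; luminescence read after 5 min. Percent inhibition versus no-enzyme and DMSO controls fitted to 4-parameter Hill equation.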

[4] = molecular target: Phospholipid hydroperoxide glutathione peroxidase GPX4 (Homo sapiens) (UniProt P36969); test: Primary qHTS Assay for Inhibitors of Recombinant Selenoprotein Glutathione Peroxidase 4 (GPX4) (AID 1845192); note: nearly all actives have a fitted effect of over 65% in size
Phospholipid hydroperoxide glutathione peroxidase GPX4 (Homo sapiens), sequence (P36969 whole entry, looked up): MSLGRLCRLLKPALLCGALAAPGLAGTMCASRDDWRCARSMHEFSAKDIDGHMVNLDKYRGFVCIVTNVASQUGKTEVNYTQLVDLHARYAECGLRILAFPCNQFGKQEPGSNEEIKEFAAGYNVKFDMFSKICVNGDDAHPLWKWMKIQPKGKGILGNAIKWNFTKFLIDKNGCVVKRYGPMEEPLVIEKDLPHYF
How it was run: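 Steps: GPX4 plus compound, 30 min RT; add GR/GSH/NADPH master mix; start with cumene hydroperoxide; read 340/450 nm fluorescence at 0 and 15 min. Finals were 200 nM GPX4, 1 mM GSH, 0.5 mM CHP, 0.5 mM NADPH, 100 nM GR.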

Row | Compound | Potency [1] | Potency [2] | Potency [3] | Potency [4]
1 | COc1ccnc2[nH]cc(C(=O)C(=O)N3CCN(C(=O)c4ccccc4)CC3C)c12 (centres undefined) | inactive | inactive | inactive | –
2 | COc1ccc2c(c1)N1C(=O)C[C@@]34C=CC[N@+]5([O-])CC[C@H]2[C@H](CC3)[C@@]145 | inactive | – | inactive | inactive
3 | O=C(O)c1cccc(CN2C(=O)/C(=C(\c3ccccc3)c3ccc(Cl)cc3)c3ccccc32)c1 | inactive | – | inactive | –
4 | CC1=COC(OC2OC(CO)C(O)C(O)C2O)C2C(CO)CC(OC(=O)/C=C/c3ccc(O)cc3)C12 (centres undefined) | inactive | – | inactive | inactive
5 | COc1ccc(OC2OC(CO[C@@H]3O[C@@H](C)[C@H](O)[C@@H](O)[C@H]3O)C(O)C(O)C2O)cc1OC (some centres undefined) | inactive | – | inactive | inactive
